Assay results reported in PubChem BioAssay (NCI).
Compounds without any hit were thinned out: in the full panel of roughly 83,000, 20% have a hit.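 Activity criterion: percent growth below 10, measured after cells in 96-well plates were exposed to a single compound concentration for 48 hours.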 Values without a mark were called inactive. Activity calls are given as the source filed them.

tested on: A498 renal; assay: NCI-60 one-dose screen, 48 h (100 = growth as untreated, 0 = no growth, -100 = all killed); conditions: 10 µM unless noted
Protocol: Growth inhibition of the A498 human tumor cell line is measured as a screen for anti-cancer activity. Cells are grown in 96 well plates and exposed to the test compound for 48 hours. Compounds are tested at a single concentration, which is 10^-5 M for most compounds. The reported endpoint is percent growth (GI% or GIPRCNT), where numbers from 0 - 100% represent growth inhibition, and numbers from -100% - 0 represent cell death. For example, a value of 40 represents 60% growth inhibition. A value of 0 means no net growth occurred over the course of the experiment. A value of -40 indicates 40% of cells at the beginning of the experiment died by the end of the experiment. A value of -100 means all cells are dead at the end of the experiment.
NCI-60 Human Tumor Cell Lines Screen was performed using the standard one-dose NCI protocol, which is described in more detail at https://dtp.cancer.gov/discovery_development/nci-60/default.htm.
Compounds with GIPRCNT values below 10 were considered active. Activity score was based on GIPRCNT using the following formula: […]
Score is 0 for GIPRCNT values of 100 or above, 50 for GIPRCNT values of 0, and 100 for GIPRCNT values of -100.

Question: `CCOC(=O)C1CSC(C)(C(=O)OCC)N1` (stereo not given) was tested. Which growth did it give?
Answer: 118%

Question: `O=C(O)c1cn(C2CC2)c2cc(N3CCN(C(=O)CSc4nc(NS(=O)(=O)c5ccccc5)cc(=O)[nH]4)CC3)c(F)cc2c1=O` was tested. Which growth did it give?
Answer: 113%

Question: How did the growth turn out when `O=C(C[n+]1cccc(Br)c1)c1ccc2c(c1)CCCC2` was run?
Answer: 106%

Question: With `O=C(Nc1ccc(-n2ccc3c(NC(=O)c4ccccc4)ncnc32)cc1)c1cccc(C(F)(F)F)c1` as the compound, how does the growth read?
Answer: 87.5%

Question: `Cc1cc(SCc2ccc(Cl)cc2Cl)nc(SCc2ccc(Cl)cc2Cl)n1` was tested. Which growth did it give?
Answer: 98.7%

Question: With `C#CCn1c(-c2cc(OC)c(OC)cc2Br)nc(-c2ccccc2)c1-c1ccccc1` as the compound, how does the growth read?
Answer: 37.7%

Question: Which growth does the source give for `c1ccc(-c2nc3sc(C(c4ccccc4)c4ccccc4)nn3c2-c2ccccc2)cc1` here?
Answer: 87.6%

Question: `CN(C)CC/C=C1\c2ccccc2Sc2ccc(Cl)cc21` was tested. Which growth did it give?
Answer: 89.5%

Question: `Oc1ccc(O)c(-[n+]2ccccc2)c1` was tested. Which growth did it give?
Answer: 108%

Question: For `CC(C)CCC[C@@H](C)[C@H]1CC[C@H]2[C@@H]3CC=C4N(c5ccccc5)C(=O)CC[C@]4(C)[C@H]3CC[C@]12C`, which growth is on record?
Answer: 118%

Question: With `Cc1ccc(-c2nc3c(N=Nc4ccc(S(N)(=O)=O)cc4)c(N)nn3c(N)c2C#N)cc1` as the compound, how does the growth read?
Answer: 59.3%

Question: With `COc1cc2c(/C=C3/C(=O)Nc4ccc(O)cc43)c(Cl)n(Cc3cc(OC)c(OC)c(OC)c3)c2cc1C` as the compound, how does the growth read?
Answer: 24.9%

Question: With `O=C(/C=C/c1ccco1)c1cccc(Nc2nc(Nc3ccccc3)nc(Nc3ccccc3)n2)c1` as the compound, how does the growth read?
Answer: -34.7% (active)

Question: For `CC(CCC(=O)O)[C@H]1CCC2C3C(=O)C[C@@H]4CC(=O)CC[C@]4(C)C3CC(=O)[C@@]21C` (stereo not given in full), which growth is on record?
Answer: 88%

Question: For `CC(C(C(=O)N1CCCCC1)N1CCCCC1)N1CCCCC1` (stereo not given), which growth is on record?
Answer: 119%

Question: `CCN(CC)C(=O)C1CCN(C(=O)c2ccccc2)CC1` was tested. Which growth did it give?
Answer: 85.7%

Question: `C=CCn1c(SCC(=O)Nc2ccc(C(=O)/C=C/c3cc(OC)c(OC)c(OC)c3)cc2)nnc1-c1ccc(OC)cc1` was tested. Which growth did it give?
Answer: -3.03% (active)

Question: With `CCC1(C(N)=O)CC2C=CC1CC2` (stereo not given) as the compound, how does the growth read?
Answer: 95.7%

Question: With `COc1ccc(C(=O)NC(=O)Nc2ccc3c(c2)NC(=O)/C3=C\c2[nH]c(C)c(C(=O)O)c2C)c(F)c1` as the compound, how does the growth read?
Answer: 64.8%

Question: For `C[C@]12CC[C@@H]3c4ccc(O)c(N)c4CC[C@H]3[C@@H]1CC[C@@H]2O`, which growth is on record?
Answer: 96%

Question: With `O=c1nc(N2CCOCC2)oc2c(-c3cccc4ccccc34)cccc12` as the compound, how does the growth read?
Answer: 8.01% (active)

Question: With `CCCCOc1nc2ccc(Cl)cc2cc1/C=C/C(=O)/C=C/c1ccc(OC)cc1` as the compound, how does the growth read?
Answer: 101%

Question: `CCCCOc1c(N)cc(Cl)cc1C(=O)OCCN(CC)CC` was tested. Which growth did it give?
Answer: 80.1%

Question: With `c1coc(CSc2ncnc3nc[nH]c23)c1` as the compound, how does the growth read?
Answer: 90.8%

Question: How did the growth turn out when `Cn1c(I)c(C#C[Si](C)(C)C)c(=O)[nH]c1=O` was run?
Answer: 130%

Question: How did the growth turn out when `COc1ccc(Cl)cc1NC(=O)c1cc2c(n1C)-c1nc(NC(=O)C(C)(C)C)sc1CC2` was run?
Answer: 94%

Question: For `CCN(CC)CCNC(=O)c1c(C)[nH]c(/C=C2\C(=O)Nc3cc(NC(=O)NC(=O)c4ccc(OC)cc4F)ccc32)c1C`, which growth is on record?
Answer: 77.6%

Question: For `COc1cc2ncnc(Oc3ccc(NC(=O)Nc4ccc(C5(C#N)CCCC5)cc4)c4ccccc34)c2cc1OC`, which growth is on record?
Answer: 82.4%

Question: `O=C(Nc1cccc(-n2ccc3c(NC(=O)c4ccccc4)nccc32)c1)c1cc(N2CCOCC2)cc(C(F)(F)F)c1` was tested. Which growth did it give?
Answer: 6.2% (active)

Question: `COc1cc(NS(C)(=O)=O)ccc1Cc1c2ccccc2nc2ccccc12` was tested. Which growth did it give?
Answer: -8.76% (active)

Question: Which growth does the source give for `CN1CCN(C(=O)/C=C/c2ccc([N+](=O)[O-])o2)CC1` here?
Answer: 76%

Question: For `C=C1C(=O)O[C@H]2[C@H]1CC/C(COC(=O)c1cccc3ccccc13)=C\CC[C@@]1(C)O[C@@H]21`, which growth is on record?
Answer: 82.2%

Question: `Nc1nc(-c2cc3c(cc2Cl)NC(=O)/C3=C/c2ccccc2)cs1` was tested. Which growth did it give?
Answer: 60%

Question: With `COc1ccc(CCNC=O)cc1OC` as the compound, how does the growth read?
Answer: 102%

Question: `O=C(c1ccccc1)[C@H]1[C@@H]2CCCN2[C@]2(C(=O)Nc3ccc(F)cc32)[C@]12C(=O)Nc1ccccc12` was tested. Which growth did it give?
Answer: 89.7%

Question: For `O=C(Nc1cccc([N+](=O)[O-])c1)Nc1cccc([N+](=O)[O-])c1`, which growth is on record?
Answer: 33.1%

Question: With `COc1ccccc1S(=O)(=O)Nc1ccc2c3c(cc(-c4cnn(C5CC5)c4)nc13)C(=O)N2C` as the compound, how does the growth read?
Answer: 59.3%

Question: `COc1cc(Nc2ncccc2C(=O)Nc2nc3ccc(F)cc3s2)cc(OC)c1OC` was tested. Which growth did it give?
Answer: 62.2%

Question: Which growth does the source give for `CC(=S)Nc1ccccc1` here?
Answer: 103%

Question: Which growth does the source give for `O=[N+]([O-])c1ccc(NS(=O)(=O)c2cc(Cl)ccc2Cl)c2ccccc12` here?
Answer: 23.9%
